Assay results: PubChem BioAssay (NCATS)
Unmarked numbers belong to inactive results. Results filed as inconclusive are left out. Where a call stands in place of a potency, no number is given. Active and inactive are the calls of the source. Unless noted, the call rests on the fitted dose curve; in most records, active means well fitted curve in the direction sought with a large enough effect; inconclusive means small, poorly fitted or top-dose-only effect, or another doubt; inactive means no such curve, though single readings can be large; an effect the other way counts as inactive or inconclusive.

How the values were obtained:
[1] = target: 3',5'-cyclic-AMP phosphodiesterase 4B (Homo sapiens) (UniProt Q07343); assay: qHTS Assay for Inhibitors of PDE-IV (AID 607; active means well fitted activation curve with a large enough effect in the main read-out, with a control signal flat, not every such curve was filed as active)
How it was run: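 Live HEK293 cells with a modified cyclic nucleotide-gated (CNG) channel report intracellular cAMP via membrane-potential dye fluorescence (ex 535/em 590 nm). Endogenous PDE-IV was targeted. Compounds were tested at up to 22.9 uM final; RO 20-1724 100 uM served as control.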

[2] = Cellular Toxicity (caspase-3) HepG2 (AID 654);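 further: cells exposed to compound for 16 hours before reading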
How it was run: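 Luminescent Caspase-Glo 3/7 readout after 16 hr compound exposure of human hepatocellular carcinoma HepG2 cells at 37 °C; qHTS concentration-response, normalized DMSO = 0%, 100 uM tamoxifen = 100%; AC50 by standard Hill equation.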

[3] = Cellular Toxicity (caspase-3) Jurkat (AID 655); settings: Jurkat caspase-3 activation, luminescence, DMSO = 0%, tamoxifen = 100%; at 92.2 µM (top of the series);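 further: cells exposed to compound for 16 h at 37 °C before reading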
How it was run: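 Jurkat cells (5000/well) in complete medium exposed 16 h at 37 C; caspase-3/7 activity read by Caspase-Glo luminescence after 20 min at room temperature. Normalized to DMSO and 100 uM tamoxifen; AC50 from Hill fits.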

[4] = Cellular Toxicity (caspase-3) HUV-EC-C (AID 656)
How it was run: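 HUV-EC-C cells (1000/well) in complete medium, compound-treated 16 h at 37 °C; caspase-3/7 activity read by Caspase-Glo 3/7 luminescence. Normalized to DMSO (basal) and 100 uM tamoxifen (100%); AC50 from Hill-equation concentration-response fits.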

[5] = Cellular Toxicity (caspase-3) SHSY5Y (AID 657)
How it was run: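 SH-SY5Y human neuroblastoma cells, 1500/well, exposed to compound for 16 hours at 37 °C in complete medium. Caspase-3/7 activity read by Caspase-Glo luminescence after 1 hr at room temperature, normalized to DMSO and 10 uM staurosporine; AC50 from Hill fit.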

[6] = Cellular Toxicity (caspase-3) BJ (AID 658)
How it was run: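 Plated BJ cells (1000/well) rested 5 hr, received compound for 16 hr at 37 °C, then Caspase-Glo 3/7 reagent for 1 hr at room temperature before luminescence reading.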

[7] = Cellular Toxicity (caspase-3) Mesangial (AID 660); settings: mesangial cells, normalized: DMSO 0%, 100 µM tamoxifen 100%; at 91.7 µM (top of the series);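 further: cells exposed to compound for 16 h before the caspase read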
How it was run: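 Luminescent Caspase-Glo 3/7 readout (aminoluciferin substrate cleavage, 20 min RT) after 16 h compound exposure at 37 °C of normal human mesangial cells. Signal increase normalized between DMSO basal and 100 uM tamoxifen; Hill-equation AC50.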

[8] = Cellular Toxicity (caspase-3) SK-N-SH (AID 661)
How it was run: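 Luminescent Caspase-Glo 3/7 read-out after 16 hr compound exposure of SK-N-SH neuroblastoma cells at 37 °C. Signal increase normalized to DMSO (basal) and 10 uM staurosporine (100%); AC50 from Hill equation fits of qHTS concentration-response data.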

[9] = Cellular Toxicity (caspase-3) H-4-II-E (AID 663); settings: H-4-II-E rat hepatoma, scaled: DMSO 0%, 100 µM tamoxifen 100%; at 92.2 µM (top of the series);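 further: cells exposed to compound for 16 hr before readout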
How it was run: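 Caspase 3/7 activation measured in H-4-II-E cells in complete culture medium after 16 hr treatment at 37 °C, using luciferase-coupled substrate readout; AC50 values come from Hill-equation fits of normalized concentration-response data.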

[10] = Cellular Toxicity (caspase-3) Hek293 (AID 664); settings: HEK293 caspase-3 activation; caspase-3 activation: at 92.2 µM (top of the series), DMSO = 0%, 100 µM tamoxifen = 100%;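 further: cells exposed to compound for 16 h at 37 °C before readout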
How it was run: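 Luminescent Caspase-Glo 3/7 readout (aminoluciferin release) in HEK293 cells after 16 h compound treatment, 37 °C. Normalization: DMSO = basal, 100 uM tamoxifen = 100% stimulation. Concentration-response fitted with standard Hill equation for AC50.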

Sequence of 3',5'-cyclic-AMP phosphodiesterase 4B (Homo sapiens) (Q07343 whole entry, looked up): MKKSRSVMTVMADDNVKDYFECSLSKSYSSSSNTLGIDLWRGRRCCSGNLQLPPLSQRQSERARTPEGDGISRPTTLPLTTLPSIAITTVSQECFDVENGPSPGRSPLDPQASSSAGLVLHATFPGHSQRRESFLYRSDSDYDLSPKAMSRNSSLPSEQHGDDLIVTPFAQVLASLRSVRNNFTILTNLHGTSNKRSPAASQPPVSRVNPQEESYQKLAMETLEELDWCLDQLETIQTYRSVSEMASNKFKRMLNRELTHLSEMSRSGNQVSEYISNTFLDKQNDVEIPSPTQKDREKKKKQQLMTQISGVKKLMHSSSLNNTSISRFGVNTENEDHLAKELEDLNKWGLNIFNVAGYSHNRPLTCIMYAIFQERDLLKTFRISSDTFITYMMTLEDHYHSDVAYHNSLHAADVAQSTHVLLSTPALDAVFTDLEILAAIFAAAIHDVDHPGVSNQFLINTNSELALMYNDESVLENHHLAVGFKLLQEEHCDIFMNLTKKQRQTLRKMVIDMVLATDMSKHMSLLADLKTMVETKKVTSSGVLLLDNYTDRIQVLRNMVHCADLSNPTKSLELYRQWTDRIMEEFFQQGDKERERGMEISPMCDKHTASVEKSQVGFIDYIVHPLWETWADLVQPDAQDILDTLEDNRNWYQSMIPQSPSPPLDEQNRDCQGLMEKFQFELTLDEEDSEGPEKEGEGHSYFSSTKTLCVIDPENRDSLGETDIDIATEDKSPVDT

Question: For `NC(N)=Nc1nc(CSCC/C(N)=N/S(N)(=O)=O)cs1`, which outcome [1] is on record?
Answer: inactive

Question: For `NCCS`, which outcome [1] is on record?
Answer: inactive

Question: For `CC(=O)CCCCn1c(=O)c2c(ncn2C)n(C)c1=O`, which outcome [1] is on record?
Answer: inactive

Question: Which outcome [1] does the source give for `CC1(C)CCC2=C(O1)c1ccccc1C(=O)C2=O` here?
Answer: inactive

Question: For `C[N+](C)(C)CCCCCC[N+](C)(C)C`, which outcome [1] is on record?
Answer: inactive

Question: With `O=C(O)Cc1cccc2ccccc12` as the compound, how does the Potency [2] read?
Answer: inactive

Question: What about the caspase-3 activation [3] of the same compound?
Answer: 1.08%

Question: What about the Potency [4] of the same compound?
Answer: inactive

Question: What about the outcome [5] of the same compound?
Answer: inactive

Question: And the outcome [6]?
Answer: inactive

Question: What about the caspase-3 activation [7] of the same compound?
Answer: 0.654%

Question: What about the Potency [8] of the same compound?
Answer: inactive

Question: And the caspase-3 activation [9]?
Answer: 0.142%

Question: What about the Potency [10] of the same compound?
Answer: inactive

Question: For `O=c1c(-c2ccc(O)cc2)coc2cc(O)ccc12`, which outcome [1] is on record?
Answer: inactive

Question: And the Potency [2]?
Answer: inactive

Question: And the caspase-3 activation [3]?
Answer: -7.71%

Question: What about the Potency [4] of the same compound?
Answer: inactive

Question: What about the outcome [5] of the same compound?
Answer: inactive

Question: And the outcome [6]?
Answer: inactive

Question: What about the caspase-3 activation [7] of the same compound?
Answer: -3.39%

Question: What about the Potency [8] of the same compound?
Answer: inactive

Question: And the caspase-3 activation [9]?
Answer: -2.27%

Question: What about the Potency [10] of the same compound?
Answer: inactive

Question: For `Nc1ncnc2c1ncn2[C@@H]1O[C@@H](CO)[C@H](O)[C@H]1O`, which outcome [1] is on record?
Answer: inactive

Question: For `CC(C)OC(=O)C(C)(C)Oc1ccc(C(=O)c2ccc(Cl)cc2)cc1`, which outcome [1] is on record?
Answer: inactive
